Test results reported in ChEMBL document CHEMBL1201862, “PubChem BioAssay data set” (2004).
Out of some 18,000 compounds screened, about 1,200 (6.7%) were called active. Another 16% or so got no clear call; they are omitted. The calls are words filed in the database; no cut-off is given here. Many of the other results were omitted from the sample, so actives are more common in it than they were.

Assay: qHTS for Inhibitors of binding or entry into cells for Marburg Virus.

Compound	Potency
COC[C@@H]([C@H](O)[C@H](O)C(=O)NCC[C@H](C)c1nc(/C=C/C[C@@H]2O[C@]3(C[C@@H](O)[C@@H]2C)O[C@H]([C@H](C[C@H](O)[C@H](C)[C@H](O)[C@H](C)/C=C(C)/C(C)=C/C=C/C(C)=C\C#N)OC)[C@H](OP(=O)(O)O)C3(C)C)co1)N(C)C	0.0411 µM (active)
NITROPRUSSIDE, CHEMBL2097081	inactive; 562.3 nM
COC(=O)[C@H]1[C@H]2C[C@@H]3c4[nH]c5cc(OC)ccc5c4CCN3C[C@H]2C[C@@H](OC(=O)c2cc(OC)c(OC)c(OC)c2)[C@@H]1OC	355 µM (active)
